GPT2 inh = inhibitors of human GPT2 alanine aminotransferase. hit rate 0.25% among 100,000. Q8TD30. Potency, µM (doses to about 57.7 µM), without a hit: top-dose activity change, negative = inhibition, actives largely listed as inhibitors. Recombinant GPT2, coupled pyruvate oxidase/HRP Amplex Red fluorescence; note: potency is the fitted concentration of half-maximal effect; nearly all actives have a fitted effect of over 60% in size
Target sequence (Q8TD30 whole entry, looked up): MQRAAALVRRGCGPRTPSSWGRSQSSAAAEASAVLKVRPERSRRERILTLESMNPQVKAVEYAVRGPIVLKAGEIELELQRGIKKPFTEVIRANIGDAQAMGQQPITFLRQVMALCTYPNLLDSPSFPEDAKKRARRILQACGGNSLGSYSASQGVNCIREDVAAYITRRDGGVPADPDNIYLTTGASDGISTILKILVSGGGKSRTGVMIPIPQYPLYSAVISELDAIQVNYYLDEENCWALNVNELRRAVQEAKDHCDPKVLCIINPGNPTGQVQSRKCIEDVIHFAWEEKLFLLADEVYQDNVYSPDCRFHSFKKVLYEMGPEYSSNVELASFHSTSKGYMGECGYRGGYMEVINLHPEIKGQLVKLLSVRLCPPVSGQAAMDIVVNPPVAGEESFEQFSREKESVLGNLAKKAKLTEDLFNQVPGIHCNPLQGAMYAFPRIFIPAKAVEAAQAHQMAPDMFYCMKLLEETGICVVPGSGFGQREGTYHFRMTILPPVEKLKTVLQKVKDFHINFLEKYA
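Recombinant GPT2 (10ng/uL) with 250uM a-KG and 2mM L-alanine, 30 min at room temperature, in HEPES pH 7.5 buffer. Pyruvate detected by pyruvate oxidase/HRP/Amplex Red fluorescence after 30 min in the dark; AOA (50uM) as positive control.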
HEK293 viab = cell viability loss counter-screen | hit rate 0.12% among 150,000 | HEK-293-SNCA-luc viability, GF-AFC fluorescence, 24 h | Potency, µM (top dose mostly 57.1 µM), for inactives: top-dose activity change, negative = cytotoxicity, usual class: cytotoxic | AID 1671193;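 note: potency is the fitted concentration of half-maximal effect; 0% = DMSO-treated cells and -100% = medium-only wells without cells; nearly all actives have a fitted effect of over 30% in size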
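HEK-293-SNCA-luc cells (1500/well) plated 24 h, then exposed 24 h to a dilution series; GF-AFC added 30 min at 37C, fluorescence 405/540 nm; normalised to medium-only and DMSO wells, Hill fit.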
IP6K1 inh = IP6K1 kinase inhibition; activity change, % (series mostly up to about 58 µM); Q92551; hit rate 0.81% among 140,000; IP6K1 kinase, ADP-Glo luminescence, 2 h; hits give low values; AID 1645851; in the data active = activity change below about -25%
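ADP-Glo luminescence measures ADP made by human IP6K1 during a 2 h RT reaction with ATP/IP6 (mix at 1.3 mM/130 uM); top library doses 57.5 and 19.1 uM final.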
SNCA expr inh = inhibitors of alpha-synuclein (SNCA) gene expression | HEK-293 SNCA-luciferase knock-in, luminescence, 24 h | Potency, µM (highest dose often 57.2 µM), for inactives: top-dose activity change, negative = inhibition, actives largely listed as inhibitors | hit rate 0.17% among 140,000 | AID 1671194;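 note: potency is the fitted concentration of half-maximal effect; plate controls were DMSO cells for no effect and cell-free wells for full effect; nearly all actives have a fitted effect of over 45% in size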
Active calls of the source: *; i = inactive; ? = inconclusive; · = no result given; ! = not active in a repeat; [ ] = remark or other dose. Only some compounds are listed: those with a hit (about 1.1% of all), similar ones and a draw of the others. Unless noted, calls come from the whole dose curve; as a rule, active = well fitted curve in the direction sought with a large enough effect; inconclusive = small, poorly fitted or top-dose-only effect, or another doubt; inactive = no such curve, though single readings can be large; an effect the other way counts as inactive or inconclusive. Unless noted, % is set by controls: 0 for no effect and ±100 for the full control effect.

SMILES	GPT2 inh	HEK293 viab	IP6K1 inh	SNCA expr inh
Cc1cccc(Nc2nc(N[C@@H]3CCCC[C@H]3N)ncc2C(N)=O)c1	?	-4.7%	·	-17.4%
OC[C@H]1O[C@@H](Oc2cc(O)cc(/C=C/c3ccc(O)cc3)c2)[C@H](O)[C@@H](O)[C@@H]1O	?	-16.1%	19.4	·
CCOC(=O)N1CCC(Nc2ncncn2)CC1	?	-4.0%	-10.9	-1.0%
FC(F)(F)c1cccc(Nc2nc3nonc3nc2Nc2ccc(Cl)cc2)c1	·	?	3.5	11.2µM*
Cc1ccc(Nc2ccnc(N3CCCC3C(=O)NCC3CC3)n2)cc1 (stereo unspecified)	i	?	-1.8	8.1%
CCn1c2ccccc2c2cc(CN3CCN(Cc4ccc(Br)cc4)CC3)ccc21	·	14.5%	-58.0*	-10.6%
CC(C)C[C@H](NC(=O)CNC(=O)OCc1ccccc1)C(=O)N[C@@H](Cc1ccccc1)C(=O)CCl	-0.3%	23.8µM*	14.7	·
CC(C)n1nc(-c2cc3cc(O)ccc3[nH]2)c2c(N)ncnc21	8.91µM*	?	-3.4	-54.6%[25.6 µM]
CC(=O)c1cccc(S(=O)(=O)NCCc2csc3nc(-c4ccc(F)cc4)nn23)c1	·	31.6µM*	5.0	-12.4%
COc1ccc2[nH]c3c(c2c1)CCNC31CCN(C(=O)c2cccn2C)CC1	i	0.5%[12.5 µM]	-1.6	25.1µM*
COc1ccc(NC(=O)c2nc3sccn3c2-c2cccc(C(F)(F)F)c2)cc1	?	22.4µM*	7.3	-28.2%
Cc1ccc(/C=C/c2nc3ccccc3n2S(=O)(=O)c2ccc(Br)cc2)cc1	·	-8.0%	1.1	?
CN(C)CCn1nnnc1SCC1=C(C(=O)O)N2C(=O)[C@@H](NC(=O)Cc3csc(N)n3)[C@H]2SC1	17.8µM*	-20.1%[23.9 µM]	-7.9	-24.5%[25.6 µM]
O=C(NCc1ccccc1)c1nc(S(=O)(=O)Cc2ccccc2)ncc1Cl	·	?	-4.8	?
CC(=O)N(C)C1(c2ccccc2)CCN(CCC[C@]2(c3ccc(Cl)c(Cl)c3)CCCN(C(=O)c3ccccc3)C2)CC1	?	2.15µM*!	-2.4	1.71µM*
CNc1nc2c(s1)C(c1ccc(F)c(F)c1)CC(=O)N2 (stereo unspecified)	?	10.0%	-37.0*	16.5%
CCCOc1ccc(C2c3c(-c4c(C)cc(C)cc4O)n[nH]c3C(=O)N2CCO)cc1 (stereo unspecified)	·	5.1%	-11.9	47.2%
NC(=O)c1ccc([N+](=O)[O-])cc1Cl	3.4%	2.5%[23.9 µM]	34.3	-8.1%[25.6 µM]
COc1ccc(C(CNC(=O)COc2cc(C)cc(C)c2)N2CCCCC2)cc1 (stereo unspecified)	·	3.2%	2.8	28.9%
CCCNc1cc(N2CCC(CCC(=O)NCc3cccc(OC)c3)CC2)ncn1	4.9%	2.0%	15.6	2.24µM*
O=C(Cc1ccccc1)Nc1cccc(-c2nc3cccnc3s2)c1	·	5.9%	-18.9	70.1%
O=C(O)c1cccnc1	-22.5%	4.29µM*!	3.4	4.29µM*!
CCC(C)S(=O)(=O)c1oc(-c2ccc(F)cc2)nc1S(=O)(=O)c1ccc(F)cc1 (stereo unspecified)	·	28.2µM*	0.9	?
O=C(O)C[C@@H]1CCN(C(=O)COc2ccccc2)C[C@@H]1CCN1CCCCC1	-19.3%[88.5 µM]	6.1%[87.6 µM]	4.0	6.0%[87.6 µM]
Cc1ccc(CS(=O)(=O)c2ncc(Cl)c(C(=O)Nc3nnc(C(C)C)s3)n2)cc1	·	25.1µM*	-11.4	?
SMILES	GPT2 inh	HEK293 viab	IP6K1 inh	SNCA expr inh
O=C(c1cc2ccc3cccnc3c2[nH]1)N1CCN(c2cccc(Cl)c2)CC1	·	?	27.4	?
Cc1cccc(CNC(=O)c2ccc(Cn3c(SCc4cccc(F)c4)nc4cccnc43)cc2)c1	·	-11.3%	-52.6*	-7.1%
CN(C)c1ccc(C(CNC(=O)Cc2ccc(Cl)cc2)N2CCOCC2)cc1 (stereo unspecified)	·	5.9%	-3.7	2.9%
Fc1ccc(-n2cc(CCCCN3CCC4(CC3)OCc3ccccc34)c3ccccc32)cc1	-3.4%	18.9µM*	20.7	·
Cn1ccc(NC(=O)[C@@H]2C[C@@H](c3ccc(F)cc3)N(Cc3ccccc3)C2)n1	2.8%[88.5 µM]	1.1%[87.6 µM]	-3.8	-1.6%[87.6 µM]
CCS(=O)(=O)Nc1ccc2[nH]c(O)c(C(=Nc3ccc(CN4CCCCC4)cc3)c3ccccc3)c2c1	-20.4%	?	·	1.21µM*
CCC(CC)C(=O)NC[C@@H]1C=C(C)[C@H](Cc2nc3c(C)cccc3[nH]2)C[C@H]1C(C)C	i	14.1µM*	16.2	?
C=CCOc1c(OC)ccc2c1CN(C1CCCC1)C(=O)CCN2CC(O)COCc1ccco1 (stereo unspecified)	·	·	-4.1	·
COc1ccc(C(=O)N2CCC3(CC2)CN(c2ncccn2)C3)cc1	·	-10.7%	·	4.4%
Nc1cc(-c2ccncc2)c[nH]c1=O	10µM*	2.7%[23.9 µM]	-8.4	16.2%[25.6 µM]
CC(C)NCC(O)c1ccc(O)c(O)c1 (stereo unspecified)	17.2µM*!	?	8.2	-24.2%
COc1cccc(CC(=O)Nc2ccc3nc(N4CCC(C)CC4)cc(C)c3c2)c1	·	-1.2%	9.4	-18.8%
CCCCc1ccc(NC(=O)c2ccc3c(c2)CCN3S(=O)(=O)CC)cc1	·	5.8%	-14.1	3.9%
Cc1cccc(CNC(=O)c2csc(N3CCN(c4ccccc4)CC3)n2)c1	-4.2%	-19.4%	1.9	-9.9%
CC(C)(C)c1ccc(Cn2c(Cc3ccccc3)nc3ccccc32)cc1	·	-12.5%	-15.6	?
Cc1cccn2c3c(c(=O)nc12)C(c1cccc(F)c1)CC(=O)N3 (stereo unspecified)	·	22.7%	-0.8	36.8%
Cc1ccc(NC(=O)c2cc(-c3ccc[nH]3)n[nH]2)cc1C	i	4.3%	11.8	10.7%
COc1ccc(CNC(=O)CCS(=O)(=O)c2cc3c4c(c2)CCN4C(=O)CC3)cc1	·	-6.0%	-8.7	18.2%
CN(C)c1ccc(NC(=O)CC(NCc2cccnc2)C(=O)O)cc1 (stereo unspecified)	·	-3.4%	16.4	-14.3%
CC(C)C(=O)Nc1ncc(-c2cc(C(F)F)nn2-c2c(Cl)cccc2Cl)s1	10µM*!	?	-9.8	-10.8%
COc1ccc(C(=O)N2C[C@@H](F)[C@@H](OCc3nc4ccccc4[nH]3)C2)cc1	-7.8%[88.5 µM]	-8.3%[87.6 µM]	5.4	-0.1%[87.6 µM]
CC(C)CC(=O)Nc1n[nH]c2c1CN(C(=O)C1CCN(C)CC1)C2(C)C	-5.6%	?	5.2	0.541µM*
COc1ccc(OC)c(NC(=O)CSc2c3c(nc4ccccc24)CCCC3)c1	·	?	-13.2	22.4µM*
O=C(Cn1cccc1-c1nc(-c2ccccc2)no1)Nc1cc(F)cc(F)c1	i	1.9%	0.5	-6.4%
CCn1c2c(c(=O)n3ncc(C(=O)Nc4cc(Cl)ccc4OC)c13)CN(Cc1ccc(OC)cc1)CC2	·	-7.9%	-13.9	?
COCCC1(NC(=O)C(C)c2ccccc2)CCN(S(C)(=O)=O)CC1 (stereo unspecified)	i	20µM*	-12.3	-14.4%
CC(NC(=O)[C@H](Cc1ccccc1)NC(=O)OCc1ccccc1)C(=O)CF (stereo partly specified)	-7.7%	-41.9%	1.2	·
C[C@H](C(=O)N1CCOCC1)C1CC[C@@]2(C)Cc3sc(-c4ccccc4)nc3[C@@H](C)[C@@H]2[C@H]1O (stereo partly specified)	2.5%	-7.3%	0.3	3.16µM*

Compound activity: PubChem BioAssay, National Center for Advancing Translational Sciences (NCATS)
